PMK inhibit = blocks S. pneumoniae phosphomevalonate kinase; purified PMK, PK/LDH-coupled NADH absorbance 340 nm; inhibition, % at 10 µM; 65,000 compounds, 0.49% hits;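 active = top-ranked compounds by inhibition in the single 10 µM screen, taking a fixed number of the strongest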;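 also: 0% = full reaction with DMSO carrier and 100% = background rate without enzyme reaction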
Abs 340nm = absorbance at 340 nm | compound absorbance at 340 nm, fold over control | 65,000 tested, under 10 active | fold change at 10 µM;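 active = at 10 µM dose, initial 340 nm absorbance at least 2 fold that of control wells; inactive = change under 2 fold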;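 also: initial absorbance extrapolated from kinetic A340 decline of NADH oxidation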
Spn MK inh = blocks S. pneumoniae mevalonate kinase; 65,000 compounds, 0.48% hits; purified MK, PK/LDH-coupled NADH absorbance 340 nm; inhibition, % at 10 µM; AID 555;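 active = ranked among the strongest by inhibition in the single 10 µM screen, a fixed top-ranked set picked for dose follow-up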
Autofluor 339 = intrinsic fluorescence of library compounds, ex339/em460 – biochemical, MLSMR library, data from DPM-DC assay, artefact control, profiling panel; compound autofluorescence, ex339/em460 nm, NADH buffer; active compounds read high; 1 = no-compound wells, NADH background; fluorescence fold increase at 10 µM; 65,000 compounds, 5.5% hits; AID 709;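 active = at 10 µM, mean starting fluorescence two-fold or more over control wells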;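 also: signal is the first read of a kinetic run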
DPM-DC inhibit = inhibitors of Streptococcus pneumoniae diphosphomevalonate decarboxylase. purified DPM-DC, PK/LDH coupled NADH fluorescence. 65,000 compounds, 0.49% hits. calls only at 10 µM;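 active = the 320 compounds with the highest percent inhibition in the single-dose primary screen, excluding strongly autofluorescent ones, cut at about 32% in these data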;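 also: kinetic rate of NADH fluorescence loss reporting ADP formed by the decarboxylase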
NADH coupling = inhibition of NAD/NADH coupling enzymes, library profiling | coupled PK/LDH NADH assays, four targets | IC50, µM (highest dose often 10 µM), without a hit: top-dose inhibition | 65,000 compounds, 0.02% hits | AID 774;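 active = single-dose screening hits from any of four coupled enzyme assays that gave an IC50 when retested across doses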;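 also: the DPM-DC format reads NADH fluorescence rather than 340 nm absorbance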
Active calls of the source: *; i = inactive; x = not tested or not shown; + = active, no number. An excerpt weighted towards active compounds, which were near 6.5% of everything screened.

SMILES | PMK inhibit | Abs 340nm | Spn MK inh | Autofluor 339 | DPM-DC inhibit | NADH coupling
CC(NC(=O)OC(C)(C)C)C(=O)Oc1ccc2ccc(=O)oc2c1 (centres undefined) | 0.0 | 1.03 | 6.0 | 2.3* | x | 3.0%
COc1cccc(-n2c(SCc3c(C)noc3C)nnc2-c2cccc(S(=O)(=O)N(C)C)c2)c1 | 11.0 | 1.03 | 0.0 | 0.96 | i | 6.0%
O=c1nc(N2CCOCC2)ccn1Cc1ccc(Br)cc1 | 7.0 | 1.04 | 4.0 | 1.13 | i | 5.0%
COc1ccc2nc3oc(C(=O)NC4CCN(Cc5ccccc5)CC4)cc3cc2c1 | 10.0 | 1 | 3.0 | 3.41* | x | 15.0%
COC(=O)C1=CN(C2CC2)C=C(C(=O)OC)C1c1ccccc1OC | 8.0 | 1.02 | 4.0 | 3.78* | x | 6.0%
O=C1Nc2ccccc2OC1CC(=O)N1CCN(c2cccc(C(F)(F)F)c2)CC1 (centres undefined) | 13.0 | 1 | 12.0 | 1.06 | i | 8.0%
Cc1cc(-c2ccccc2)nc(=O)[nH]1 | 9.0 | 1.01 | 5.0 | 1.13 | i | 5.0%
N#C/C(=C\C1CC=CCC1)c1nc2ccccc2[nH]1 (centres undefined) | 1.0 | 0.99 | 1.0 | 1.41 | + | 20.0%

Source: PubChem BioAssay (SRMLSC)
